Measured values from PubChem BioAssay (EPA / NIEHS).
Results filed as inconclusive are left out. Activity calls are given as the source filed them. How the source made its calls, unless noted: active means hit-call score of the fitted dose curve at least 0.9, where 1 is the maximum; inactive means score below 0.9.

Assays:
[1] = ATG_TCF_b_cat_CIS: Attagene CIS-FACTORIAL HepG2 Assay for human T-Cell-Factor with beta-catenin (TCF/b-cat) (AID 2282965); settings: HepG2 TCF/beta-catenin cis-reporter transcription, actives raise or lower the signal
Procedure, shortened: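 Cells of the HepG2 line carry transiently transfected reporter units whose promoters respond to endogenous factors. Twenty-four hours post-dosing, reporter mRNA induction is measured by fluorescent RT-PCR and capillary electrophoresis, with DMSO as baseline.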

[2] = ATG_TAL_CIS: Attagene CIS-FACTORIAL HepG2 Assay for human TAL Basal Promoter (AID 2282966); settings: HepG2 Attagene cis-factorial TAL promoter reporter; actives raise or lower the signal;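 further: background control endpoint measuring basal TAL promoter reporter mRNA not a specific factor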
Procedure, shortened: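 After 24 hours of chemical exposure, transfected HepG2 cells yielded RNA that was converted to 6-FAM-labelled, HpaI-digested reporter fragments for capillary electrophoresis. Values derive from bidirectional fitting against DMSO controls.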

[3] = ATG_TGFb_CIS: Attagene CIS-FACTORIAL HepG2 Assay for human Transforming Growth Factor (TGF) (AID 2282967); settings: HepG2 Attagene CIS TGFb reporter, mRNA transcription; actives raise or lower the signal
Procedure, shortened: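 Multiplexed cis-reporter HepG2 system, 24 h treatment; mRNA induction read by fluorescence after RT-PCR and CE; DMSO negative control, bidirectional curve fitting.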

[4] = ATG_VDRE_CIS: Attagene CIS-FACTORIAL HepG2 Assay for human Vitamin D Receptor Element (VDRE) (AID 2282968); settings: HepG2 VDRE cis-reporter transcription, actives raise or lower the signal
Procedure, shortened: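 Transient MRTU transfection of HepG2, 24 h compound exposure. Readout: reporter transcripts via RT-PCR and capillary electrophoresis, fluorescence. Bidirectional fit vs DMSO.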

[5] = molecular target: Estrogen receptor (Homo sapiens) (UniProt P03372); assay: ATG_ERa_TRANS: Attagene TRANS-FACTORIAL HepG2 Assay for human Estrogen Receptor alpha (ERa) (AID 2282970; active means hit-call score of the fitted dose curve at least 0.9, where 1 is the maximum); settings: HepG2 Attagene TRANS ERa GAL4 reporter, mRNA
Procedure, shortened: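 Liver-derived HepG2 cells expressing chimeric nuclear receptor-Gal4 proteins from transient transfection were exposed for 24 hours. Gain of reporter mRNA signal versus DMSO, read by capillary electrophoresis of FAM-labelled PCR products, was recorded.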

[6] = molecular target: Glucocorticoid receptor (Homo sapiens) (UniProt P04150); assay: ATG_GR_TRANS: Attagene TRANS-FACTORIAL HepG2 Assay for human Glucocorticoid Receptor (GR) (AID 2282978; active means hit-call score of the fitted dose curve at least 0.9, where 1 is the maximum;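 further: activators score as hits since higher reporter transcript over DMSO is fitted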); settings: HepG2 Attagene TRANS GR reporter, mRNA transcription
Procedure, shortened: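 After 24 h incubation with test chemical, transfected HepG2 cells were lysed for RNA; reporter cDNA was amplified, FAM-labelled, HpaI-digested and sized on a capillary analyser. Signal gain relative to DMSO was scored.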

[7] = molecular target: X-box-binding protein 1 (Homo sapiens) (UniProt P17861); assay: ATG_Xbp1_CIS: Attagene CIS-FACTORIAL HepG2 Assay for human X-box Binding Protein 1 (XBP1) (AID 2282972); settings: HepG2 XBP1 cis-element reporter, Attagene multiplex; actives raise or lower the signal
Procedure, shortened: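 Human hepatoma HepG2, cis-element reporter system, 24 h treatment; mRNA quantified by RT-PCR/CE fluorescence; fit relative to DMSO.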

[8] = molecular target: Estrogen-related receptor gamma (Homo sapiens) (UniProt P62508); assay: ATG_ERRg_TRANS: Attagene TRANS-FACTORIAL HepG2 Assay for human Estrogen-Related Receptor gamma (ERRg) (AID 2282977; active means hit-call score of the fitted dose curve at least 0.9, where 1 is the maximum;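 further: hits increase reporter signal over DMSO so potencies reflect activators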); settings: HepG2 Attagene TRANS reporter, ERRg transactivation
Procedure, shortened: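 Exogenous NR-Gal4 chimera activity was assessed in HepG2 cells bearing transfected GAL4-UAS reporters. After 24 h dosing, total RNA underwent RT-PCR, fluorescent primer extension and HpaI digestion before capillary electrophoresis, with gain of signal scored against DMSO.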

[9] = molecular target: Steroid hormone receptor ERR1 (Homo sapiens) (UniProt P11474); assay: ATG_ERRa_TRANS: Attagene TRANS-FACTORIAL HepG2 Assay for human Estrogen-Related Receptor alpha (ERRa) (AID 2282971; active means hit-call score of the fitted dose curve at least 0.9, where 1 is the maximum); settings: HepG2 Attagene TRANS reporter, ERRa transactivation
Procedure, shortened: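 Reporter transcript induction was quantified by RT-PCR and capillary electrophoresis of FAM-labelled, HpaI-cut products after 24 h treatment of HepG2 cells carrying transiently transfected GAL4-UAS reporter units and an exogenous ERRa-Gal4 fusion; activity scored as increase over DMSO.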

[10] = ATG_M_19_TRANS: Attagene TRANS-FACTORIAL HepG2 Assay for M19 Transcription Factor (Internal Marker) (AID 2282974; active means hit-call score of the fitted dose curve at least 0.9, where 1 is the maximum); settings: HepG2 Attagene TRANS-FACTORIAL M19 internal marker reporter
Procedure, shortened: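 Transfected HepG2 (GAL4-UAS MRTUs), 24 h compound, TriZol RNA, DNase-treated RT, reporter PCR, FAM label, HpaI digest, CE fluorescence; gain vs DMSO.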

Measured: AC50

Chain of Estrogen receptor (Homo sapiens) (P03372 whole entry, looked up, the tested form may be a part): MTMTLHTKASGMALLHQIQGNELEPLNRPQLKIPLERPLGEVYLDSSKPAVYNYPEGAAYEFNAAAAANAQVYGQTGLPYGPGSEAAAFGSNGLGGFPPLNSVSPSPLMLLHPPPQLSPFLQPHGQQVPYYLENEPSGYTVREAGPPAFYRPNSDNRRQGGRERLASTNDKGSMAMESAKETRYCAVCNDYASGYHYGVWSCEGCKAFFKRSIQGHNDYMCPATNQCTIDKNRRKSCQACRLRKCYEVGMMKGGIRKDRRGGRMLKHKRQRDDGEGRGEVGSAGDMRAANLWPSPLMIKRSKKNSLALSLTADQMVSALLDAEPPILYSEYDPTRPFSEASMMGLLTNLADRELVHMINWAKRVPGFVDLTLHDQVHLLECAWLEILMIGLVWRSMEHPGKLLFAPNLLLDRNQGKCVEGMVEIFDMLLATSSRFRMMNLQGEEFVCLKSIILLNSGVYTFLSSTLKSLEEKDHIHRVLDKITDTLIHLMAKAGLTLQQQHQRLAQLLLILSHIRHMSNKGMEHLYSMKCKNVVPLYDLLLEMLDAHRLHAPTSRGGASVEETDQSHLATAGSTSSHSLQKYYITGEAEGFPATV
Chain of Estrogen-related receptor gamma (Homo sapiens) (P62508 whole entry, looked up, the tested form may be a part): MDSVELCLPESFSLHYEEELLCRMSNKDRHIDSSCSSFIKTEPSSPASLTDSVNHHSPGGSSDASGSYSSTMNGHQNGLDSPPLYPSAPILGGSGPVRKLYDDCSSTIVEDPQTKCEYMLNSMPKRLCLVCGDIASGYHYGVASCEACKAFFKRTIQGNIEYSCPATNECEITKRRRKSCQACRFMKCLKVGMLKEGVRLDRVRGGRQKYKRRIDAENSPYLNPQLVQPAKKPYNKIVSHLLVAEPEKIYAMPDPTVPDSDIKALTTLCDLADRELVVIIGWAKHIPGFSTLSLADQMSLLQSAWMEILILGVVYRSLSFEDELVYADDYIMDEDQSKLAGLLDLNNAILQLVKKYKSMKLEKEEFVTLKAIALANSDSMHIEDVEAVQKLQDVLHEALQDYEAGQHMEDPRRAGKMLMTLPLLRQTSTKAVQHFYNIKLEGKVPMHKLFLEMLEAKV
Chain of Steroid hormone receptor ERR1 (Homo sapiens) (P11474 whole entry, looked up, the tested form may be a part): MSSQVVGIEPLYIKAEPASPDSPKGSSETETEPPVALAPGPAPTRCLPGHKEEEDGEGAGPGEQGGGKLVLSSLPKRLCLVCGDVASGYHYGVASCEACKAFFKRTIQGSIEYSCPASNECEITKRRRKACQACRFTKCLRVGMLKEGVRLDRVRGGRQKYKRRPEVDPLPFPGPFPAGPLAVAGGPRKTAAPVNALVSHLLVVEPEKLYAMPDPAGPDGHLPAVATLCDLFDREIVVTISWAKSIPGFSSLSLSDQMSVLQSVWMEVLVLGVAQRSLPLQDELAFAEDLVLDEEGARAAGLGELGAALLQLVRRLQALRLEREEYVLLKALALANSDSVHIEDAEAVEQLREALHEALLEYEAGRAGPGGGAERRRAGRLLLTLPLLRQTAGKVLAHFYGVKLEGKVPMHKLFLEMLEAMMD
Chain of Glucocorticoid receptor (Homo sapiens) (P04150 whole entry, looked up): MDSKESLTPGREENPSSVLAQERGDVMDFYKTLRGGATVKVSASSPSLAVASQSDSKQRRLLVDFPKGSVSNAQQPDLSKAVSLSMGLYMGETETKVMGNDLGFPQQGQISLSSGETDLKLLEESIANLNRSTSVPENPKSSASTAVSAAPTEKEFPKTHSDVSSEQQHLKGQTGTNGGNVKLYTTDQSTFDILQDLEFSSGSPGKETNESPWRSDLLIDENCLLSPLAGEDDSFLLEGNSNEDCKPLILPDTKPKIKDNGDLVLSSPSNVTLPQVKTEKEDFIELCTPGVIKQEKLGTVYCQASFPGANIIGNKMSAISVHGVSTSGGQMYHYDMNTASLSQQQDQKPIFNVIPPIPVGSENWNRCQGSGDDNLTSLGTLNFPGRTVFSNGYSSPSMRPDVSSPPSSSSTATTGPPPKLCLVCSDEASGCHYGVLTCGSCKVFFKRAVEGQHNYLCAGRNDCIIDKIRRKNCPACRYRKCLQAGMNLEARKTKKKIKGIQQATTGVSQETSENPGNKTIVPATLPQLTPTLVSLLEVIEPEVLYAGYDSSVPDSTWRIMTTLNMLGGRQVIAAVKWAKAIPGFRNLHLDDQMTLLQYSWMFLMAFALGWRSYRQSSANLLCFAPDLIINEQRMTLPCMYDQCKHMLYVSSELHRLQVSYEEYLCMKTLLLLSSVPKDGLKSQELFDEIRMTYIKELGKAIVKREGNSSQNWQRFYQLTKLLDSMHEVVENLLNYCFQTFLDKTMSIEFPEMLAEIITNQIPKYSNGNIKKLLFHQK
Chain of X-box-binding protein 1 (Homo sapiens) (P17861 whole entry, looked up): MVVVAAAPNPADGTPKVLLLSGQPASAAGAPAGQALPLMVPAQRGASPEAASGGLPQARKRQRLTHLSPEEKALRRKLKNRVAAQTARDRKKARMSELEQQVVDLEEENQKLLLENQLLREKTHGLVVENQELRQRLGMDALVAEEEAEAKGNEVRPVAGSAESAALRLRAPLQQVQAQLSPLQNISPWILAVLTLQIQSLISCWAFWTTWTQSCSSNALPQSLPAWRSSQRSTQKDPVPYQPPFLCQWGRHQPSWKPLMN

Cc1cccc(Nc2cc(Cl)nc(SCC(=O)O)n2)c1C
inactive: [1] | [2] | [3] | [4] | [5] | [6]

Cc1cc(NC(=O)C(=O)O)cc(C)c1Oc1ccc(O)c2c1CCC2
inactive: [1] | [2] | [3] | [4] | [5] | [7] | [8] | [6]

Cc1ccccc1Cl
inactive: [1] | [2] | [3] | [4] | [5] | [7]

CCCCC(CC)COC(=O)CC(C(=O)OCC(CC)CCCC)S(=O)(=O)O (centres undefined)
inactive: [1] | [2] | [3] | [4] | [5] | [7] | [6]

CC(C)c1ccc(C(=O)N=C(N)N)cc1S(C)(=O)=O
inactive: [1] | [2] | [3] | [4] | [6]
active: [5] 68.6 µM

CN[C@H]1CC[C@@H](c2ccc(Cl)c(Cl)c2)c2ccc(S(N)(=O)=O)cc21
inactive: [1] | [2] | [3] | [4] | [9] | [8]

Nc1ccc(S(=O)(=O)c2ccc(N)cc2)cc1
inactive: [1] | [2] | [3] | [5]

NCC1(Cc2noc(=O)[nH]2)CCCCC1
inactive: [1] | [2] | [3] | [4] | [7]

CCCCCCCCCCCCCCCCCC(=O)O
inactive: [1] | [2] | [3] | [8]
active: [5] 25.9 µM

Cc1ccc2ncccc2c1
inactive: [1] | [2] | [3] | [7] | [10] | [8] | [6]

O=C(O)CCCCC(=O)O
inactive: [1] | [2] | [3] | [4] | [6]

COc1ccc2c(c1)c(CC(=O)O)c(C)n2C(=O)c1ccc(Cl)cc1
inactive: [1] | [2] | [3] | [4] | [7]

Oc1ccc2ccccc2c1N=Nc1ccccc1
active: [3] 100 µM | [5] 2.86 µM
inactive: [1] | [2] | [7]

Cc1cc(=O)[nH]c(=S)[nH]1
inactive: [1] | [2] | [3] | [4] | [7]

CC(=O)OC/C=C(\C)CCC=C(C)C
inactive: [1] | [2] | [3] | [5] | [7] | [10] | [6]

CCCCCCCCCCC
inactive: [1] | [2] | [3] | [9] | [6]

Nc1ccc2c(c1)C(=O)c1ccccc1C2=O
active: [5] 13.6 µM
inactive: [1] | [2] | [3] | [7]

CCCCCCCCCCCCCCCC
inactive: [1] | [2] | [3] | [5] | [7] | [8]

CC(=O)C(C)=CC1C(C)=CCCC1(C)C (centres undefined)
inactive: [1] | [2] | [3] | [7]
active: [5] 29.8 µM

NCCO
inactive: [1] | [2] | [3] | [5] | [7]

CC(=O)Oc1ccccc1C(=O)O
active: [1] 162 µM | [4] 82.9 µM
inactive: [2] | [3] | [5] | [6]

CC1(C)CC(N=C=O)CC(C)(CN=C=O)C1 (centres undefined)
inactive: [1] | [2] | [3] | [4] | [7]

CCOC(=O)CCC(=O)OCC
inactive: [1] | [2] | [3] | [4] | [9] | [7]

Clc1cc(Cl)c(Cl)cc1Cl
inactive: [1] | [2] | [3] | [8] | [6]

CCCc1cc(=O)[nH]c(=S)[nH]1
active: [5] 8.12 µM
inactive: [1] | [2] | [3] | [7] | [10]

O=C(OCCCCCOC(=O)c1ccccc1)c1ccccc1
inactive: [1] | [2] | [3] | [5] | [7]

C=CCOC(=O)c1ccccc1C(=O)OCC=C
active: [5] 76.7 µM
inactive: [1] | [2] | [3] | [7]

C=CCc1ccc(O)c(OC)c1
inactive: [2] | [3] | [8]
active: [1] 176 µM | [5] 41.4 µM

COc1cc(S(=O)(=O)O)c(C)cc1N=Nc1c(O)ccc2cc(S(=O)(=O)O)ccc12
inactive: [1] | [2] | [3] | [4] | [9] | [7] | [6]

CC=Cc1ccc(O)c(OC)c1
inactive: [1] | [2] | [3] | [5] | [7]

O=[N+]([O-])C(CO)(CO)CO
inactive: [1] | [2] | [3] | [4] | [9] | [7] | [10]

OC[C@@H](O)[C@@H](O)[C@H](O)[C@H](O)CO
inactive: [1] | [2] | [3] | [4] | [7] | [10] | [8]

Cc1nc(C)nc(N2C[C@@H](C)N(c3ccnc([C@@H](C)O)n3)[C@@H](C)C2)n1
inactive: [1] | [2] | [3] | [4] | [8] | [6]

Cc1oc(-c2ccccc2)nc1CCOc1cccc2c1ccn2CCC(=O)O
inactive: [1] | [2] | [3] | [4] | [7] | [6]

CCNc1cccc(C)c1
inactive: [1] | [2] | [3] | [4] | [8]
